75 compounds from the antibiotic and cytotoxicity screens of Wong et al. (2023) can be followed below.

Out of some 39,000 compounds screened, about 3,300 (8.5%) were called active. Only a selection was taken, and actives are over-represented in it overall.

In the test the test system is HepG2. The test can be described thus: cytotoxicity call (relative viability < 0.9). The following applies: 10 µM.
Take `CC(C)NC(=O)N(C)C[C@H]1Oc2ccc(NC(=O)Cc3ccccc3)cc2C(=O)N([C@H](C)CO)C[C@H]1C`: the cytotoxicity call is “inactive”.
The entry for `C[C@H]1CN([C@@H](C)CO)C(=O)c2cc(NS(=O)(=O)c3cn(C)cn3)ccc2O[C@H]1CN(C)CC1CC1` is “inactive”; for `C[C@H]1CCCCO[C@@H](CN(C)Cc2ccncc2)[C@@H](C)CN([C@@H](C)CO)C(=O)c2cc(NC(=O)Cc3ccccc3)ccc2O1` it is “inactive”; for `C[C@@H]1CN([C@@H](C)CO)C(=O)c2cc(NC(=O)Nc3ccc(C(F)(F)F)cc3)ccc2O[C@@H](C)CCCCO[C@H]1CN(C)Cc1ccccc1` it is “active”.
As for `CC(C)CC#Cc1ccc2c(c1)O[C@@H](CN(C)C(=O)C1CCOCC1)[C@H](C)CN([C@@H](C)CO)S2(=O)=O`, the cytotoxicity call is “inactive”.
Next, `C[C@H]1CCCCO[C@@H](CN(C)C(=O)NC2CCCCC2)[C@@H](C)CN([C@@H](C)CO)C(=O)c2cc(NS(=O)(=O)c3ccc(Cl)cc3)ccc2O1`: “inactive”; `C[C@H](CO)N1C[C@H](C)[C@@H](CN(C)C(=O)NC2CCCCC2)Oc2ccc(NC(=O)Nc3cccc4ccccc34)cc2CC1=O`: “inactive”; `COc1cccc(NC(=O)N(C)C[C@@H]2Oc3cc(C#Cc4ccncc4)ccc3S(=O)(=O)N([C@@H](C)CO)C[C@H]2C)c1`: “active”.
In the case of `CO[C@@H]1CN(C)C(=O)c2cc(NC(=O)C3CC3)ccc2OC[C@H](C)N(C(=O)C2CCOCC2)C[C@@H]1C`, the cytotoxicity call is “inactive”.
Next, `COc1ccc2c3c([nH]c2c1)[C@H](CO)N(C[C@]13CCN(CC1)Cc1ccccc1)C(=O)CN1CCOCC1`: “active”; `Cc1ccc(S(=O)(=O)Nc2ccc3c(c2)CC(=O)N([C@H](C)CO)C[C@@H](C)[C@H](CN(C)S(=O)(=O)c2cn(C)cn2)O3)cc1`: “inactive”.
The entry for `CO[C@@H]1CN(C)C(=O)c2cc(NC(=O)Nc3ccccc3F)ccc2OC[C@@H](C)N(Cc2ccccc2C(=O)O)C[C@H]1C` is “inactive”; for `C[C@H](CO)N1C[C@H](C)[C@H](CN(C)C(=O)NC2CCCCC2)Oc2ccc(NC(=O)Cn3cnnn3)cc2CC1=O` it is “inactive”; for `CCCC#Cc1ccc2c(c1)O[C@H](CN(C)S(=O)(=O)c1cccc(F)c1)[C@@H](C)CN([C@H](C)CO)S2(=O)=O` it is “inactive”.
Next, `C[C@@H]1CN([C@H](C)CO)C(=O)c2cc(NS(=O)(=O)c3cccs3)ccc2O[C@@H](C)CCCCO[C@H]1CN(C)Cc1ccc2c(c1)OCO2`: “inactive”; `COc1cccc2c1C(=O)c1c(O)c3c(c(O)c1C2=O)CC(O)(C(C)=O)CC3OC1CC(N)C(O)C(C)O1.Cl` (stereo not given): “active”.
On to `COc1ccc(NC(=O)Nc2cccc3c2O[C@H](CN(C)Cc2ccc(-c4ccccc4)cc2)[C@@H](C)CN([C@@H](C)CO)C3=O)cc1`, for which the cytotoxicity call was “active”.
Next, `C[C@H]1CCCCO[C@H](CN(C)S(=O)(=O)c2cn(C)cn2)[C@@H](C)CN([C@@H](C)CO)C(=O)c2cc(NS(C)(=O)=O)ccc2O1`: “inactive”; `C[C@@H]1CCCCO[C@H](CN(C)C(=O)Cc2ccccc2)[C@@H](C)CN([C@H](C)CO)C(=O)c2cc(NS(=O)(=O)c3ccc(Cl)cc3)ccc2O1`: “inactive”.
As for `CC(C)CC#Cc1ccc2c(c1)O[C@@H](CN(C)C(=O)c1cccnc1)[C@H](C)CN([C@H](C)CO)S2(=O)=O`, the cytotoxicity call was “inactive”.
The entry for `C[C@@H]1CN([C@@H](C)CO)C(=O)c2cc(C#Cc3ccncc3)cnc2O[C@@H]1CN(C)S(=O)(=O)c1ccccc1F` is “inactive”; for `C[C@@H]1CN([C@H](C)CO)C(=O)Cc2cc(NC(=O)CCCCCC(=O)Nc3ccccc3N)ccc2O[C@@H]1CN(C)Cc1ccc(Oc2ccccc2)cc1` it is “active”; for `CCN(CC)CCOC(=O)c1ccc(N)cc1.Cl` it is “inactive”.
Next, `CCCCCCCCCCCCCCCC(=O)OCC=C(C)C=CC=C(C)C=CC1=C(C)CCCC1(C)C`: “inactive”; `C[C@@H]1CCCCO[C@@H](CN(C)C(=O)c2ccncc2)[C@H](C)CN([C@@H](C)CO)C(=O)c2cc(NS(C)(=O)=O)ccc2O1`: “inactive”.
The entry for `C[C@@H]1CN([C@@H](C)CO)C(=O)c2cccc(NC(=O)CCCCCC(=O)Nc3ccccc3N)c2O[C@H]1CN(C)C(=O)Nc1cccc2ccccc12` is “inactive”.
Consider `COc1ccc(C2=C(NC(=O)c3ccc(OC)cc3-c3cccc(OC)c3)C(=O)c3ccccc3C2=O)cc1`, for which the cytotoxicity call was “active”.
Next, `C[C@H]1CCCCO[C@@H](CN(C)Cc2ccc(C(F)(F)F)cc2)[C@@H](C)CN([C@@H](C)CO)C(=O)c2cc(NS(C)(=O)=O)ccc2O1`: “inactive”.
`CCCNC(=O)N(C)C[C@H]1Oc2cc(C#Cc3cccc(F)c3)ccc2S(=O)(=O)N([C@H](C)CO)C[C@H]1C`: the cytotoxicity call was “inactive”.
The entry for `C[C@H]1CN([C@@H](C)CO)S(=O)(=O)c2ccc(C#Cc3ccncc3)cc2O[C@H]1CN(C)C(=O)C1CCCCC1` is “inactive”; for `COCC(=O)N(C)C[C@H]1Oc2cc(C#CCN(C)C)ccc2S(=O)(=O)N([C@@H](C)CO)C[C@@H]1C` it is “inactive”; for `COc1ccc(NC(=O)Nc2cccc3c2O[C@H](CN(C)Cc2ccc(Oc4ccccc4)cc2)[C@H](C)CN([C@H](C)CO)C3=O)cc1` it is “inactive”.
The entry for `Cc1nc(S(=O)(=O)N[C@H]2CCS(=O)(=O)C2)cn1C` is “active”; for `O=C(C[C@H]1CC[C@@H]2[C@H](COC[C@H](O)CN2S(=O)(=O)c2ccccc2)O1)NCCN1CCCCC1` it is “inactive”; for `Cc1ccc(S(=O)(=O)Nc2ccc3c(c2)C(=O)N([C@@H](C)CO)C[C@H](C)[C@H](CN(C)C(=O)Nc2ccc(F)cc2)OCCCC[C@@H](C)O3)cc1` it is “inactive”.
Next, `C[C@H](CO)N1C[C@H](C)[C@@H](CN(C)S(=O)(=O)c2ccccc2)Oc2ccc(NC(=O)CCN3CCOCC3)cc2CC1=O`: “inactive”; `COc1ccc2c3c(n(c2c1)C)[C@@H](CO)N(C[C@]13CCN(CC1)S(=O)(=O)c1cn(cn1)C)C(=O)Nc1ccc(cc1)F`: “inactive”; `C[C@H](CO)N1C[C@H](C)[C@@H](CN(C)S(=O)(=O)c2cccs2)Oc2ccc(NS(=O)(=O)c3cccs3)cc2C1=O`: “inactive”.
Consider `COc1ccc2c3c(n(c2c1)C)[C@@H](CO)N(Cc1cc(cc(c1)OC)OC)C[C@]13CN(C1)S(=O)(=O)c1cn(cn1)C`, for which the cytotoxicity call was “inactive”.
As for `Cc1ccc(S(=O)(=O)Nc2ccc3c(c2)C(=O)N([C@@H](C)CO)C[C@H](C)[C@@H](CN(C)C(=O)Nc2ccccc2)OCCCC[C@H](C)O3)cc1`, the cytotoxicity call is “active”.
The entry for `O=C(Nc1ccccc1)Nc1ccccc1` is “inactive”; for `COc1ccc(C#Cc2ccc3c(c2)[C@@]2(C(=O)N3C(=O)N[C@@H](C)c3ccccc3)[C@H](c3ccc(OCCO)cc3)N3[C@H](c4ccccc4)[C@H](c4ccccc4)OC(=O)[C@H]3[C@@H]2C(=O)O)cc1` it is “active”.
Next, `CN1CCN(C(=O)C[C@H]2CC[C@H]3[C@H](COc4ccc(NC(=O)C5CCCCC5)cc4C(=O)N3C)O2)CC1`: “inactive”.
The entry for `C[C@@H]1CCCCO[C@@H](CN(C)C(=O)c2ccccc2)[C@H](C)CN([C@@H](C)CO)C(=O)c2cc(NS(=O)(=O)c3ccccc3)ccc2O1` is “inactive”.
Consider `COc1ccc(NC(=O)N(C)C[C@@H]2Oc3ccc(NC(=O)C4CC4)cc3C(=O)N([C@H](C)CO)C[C@@H]2C)cc1`, for which the cytotoxicity call is “inactive”.
The entry for `CC(=O)c1ccc(O)c(C(N)=O)c1` is “inactive”.
Next, `C[C@@H]1CN([C@H](C)CO)C(=O)Cc2cc(NC(=O)CCC(F)(F)F)ccc2O[C@@H]1CN(C)Cc1ccc(Cl)c(Cl)c1`: “inactive”; `COc1cccc(S(=O)(=O)N[C@H]2C=C[C@@H](CC(=O)NC3CCC3)O[C@H]2CO)c1`: “inactive”; `C[C@@H]1CN([C@H](C)CO)C(=O)c2cccc(NC(=O)C3CCOCC3)c2O[C@H]1CN(C)S(=O)(=O)c1cccs1`: “inactive”.
The entry for `C[C@@H]1CCCCO[C@H](CN(C)Cc2ccc3c(c2)OCO3)[C@@H](C)CN([C@@H](C)CO)C(=O)c2cc(NC(=O)NC3CCCCC3)ccc2O1` is “active”; for `CCN[C@H]1CCS(=O)(=O)C1` it is “inactive”.
Regarding `CN(C)C(=O)c1ccc(-c2cccc(-c3nc(C(=O)NC4CCCCC4)cc4c3[C@H](CCO)N([S@@](=O)C(C)(C)C)C4)c2)cc1`, the cytotoxicity call is “inactive”.
Next, `C[C@@H]1CN([C@@H](C)CO)C(=O)Cc2cc(NC(=O)Nc3ccc(C(F)(F)F)cc3)ccc2O[C@@H]1CN(C)Cc1ccc2c(c1)OCO2`: “active”; `C[C@H]1CN([C@@H](C)CO)C(=O)c2cc(NS(=O)(=O)c3ccc(Cl)cc3)ccc2O[C@H]1CN(C)Cc1ccc(C(F)(F)F)cc1`: “inactive”.
On to `CC1CCC2(OC1)OC1CC3C4CCC5CC(O)CCC5(C)C4CCC3(C)C1C2C` (stereo not given), for which the cytotoxicity call is “inactive”.
Next, `COc1cc2c(cc1OC)Cc1cc(OC)c(OC)cc1Cc1cc(OC)c(OC)cc1C2`: “inactive”.
The entry for `C[C@@H]1CN([C@@H](C)CO)C(=O)c2cccc(NS(=O)(=O)c3ccc(F)cc3)c2O[C@@H]1CN(C)S(=O)(=O)c1ccc(F)cc1` is “active”; for `C[C@H]1CN([C@@H](C)CO)C(=O)c2cc(NC(=O)Cc3ccccc3)ccc2O[C@H]1CN(C)Cc1ccc(-c2ccccc2)cc1` it is “inactive”; for `Nc1nc(=O)c2ncn([C@@H]3O[C@H](CO)[C@@H](O)[C@H]3O)c2[nH]1` it is “inactive”.
The entry for `CCN1CCCC1CNC(=O)c1cc(S(N)(=O)=O)ccc1OC` (stereo not given) is “inactive”.
Turning to `O=C(CN1CCOCC1)NCC[C@@H]1CC[C@@H](NC(=O)Nc2ccccc2)[C@H](CO)O1`, the cytotoxicity call is “inactive”.
Consider `Cc1noc(C)c1S(=O)(=O)NC(C)C`, for which the cytotoxicity call was “inactive”.
The entry for `O=C(C[C@@H]1CC[C@H](NS(=O)(=O)c2ccccc2)[C@@H](CO)O1)NCc1ccncn1` is “inactive”; for `C[C@H](CO)N1C[C@H](C)[C@@H](CN(C)S(=O)(=O)c2cn(C)cn2)Oc2ccc(N(C)C)cc2CC1=O` it is “inactive”.
Regarding `COc1ccc(CN(C)C[C@@H]2OCCCC[C@@H](C)Oc3ccc(NC(=O)Nc4ccc5c(c4)OCO5)cc3C(=O)N([C@@H](C)CO)C[C@@H]2C)cc1`, the cytotoxicity call is “active”.
Next, `Cn1c(=O)c2c(ncn2C[C@@H](O)CO)n(C)c1=O`: “inactive”; `COc1cc(O)cc(O)c1C(=O)c1ccccc1`: “active”; `C[C@H](CO)N1C[C@H](C)[C@H](CN(C)Cc2ccccc2C(F)(F)F)OCc2ccccc2-c2c(n(C)c3ccccc23)C1=O`: “inactive”.
The entry for `C[C@H]1CN([C@@H](C)CO)C(=O)c2cccc(NC(=O)c3nc4ccccc4s3)c2O[C@@H]1CN(C)S(C)(=O)=O` is “inactive”; for `C[C@H]1CCCCO[C@H](CN(C)C(=O)Nc2cccc3ccccc23)[C@@H](C)CN([C@@H](C)CO)C(=O)c2cc(NC(=O)Nc3ccccc3)ccc2O1` it is “inactive”.
Next, `COC(=O)CCCCCCC(=O)Nc1ccc(NC(=O)CCCC[P+](c2ccccc2)(c2ccccc2)c2ccccc2)cc1`: “inactive”; `C[C@H](CO)N1C[C@H](C)[C@@H](CN(C)Cc2ccc(Cl)c(Cl)c2)Oc2c(NS(=O)(=O)c3ccc(Cl)cc3)cccc2C1=O`: “inactive”.
In the case of `Nc1ncnc2c1ncn2CCN1CCOCC1`, the cytotoxicity call is “inactive”.
In the case of `C[C@@H]1CN([C@H](C)CO)C(=O)Cc2cc(NC(=O)CCC(F)(F)F)ccc2O[C@H]1CN(C)Cc1ccc(Oc2ccccc2)cc1`, the cytotoxicity call is “active”.
The entry for `NC(=O)NC(=O)C[C@H]1Nc2ccccc2NC1=O` is “inactive”.
